Bioassay records: PubChem, National Center for Advancing Translational Sciences (NCATS)
Compounds with a hit are over-represented: about 2.5% of the library has one in this group of screens.
Cruzain inh Det – cruzain (T. cruzi) inhibition with detergent. P25779. purified cruzain, Z-FR-AMC fluorescence, 0.01% Triton. Potency, µM, for inactives: max response, negative = inhibition, hits mostly inhibitors. 0.43% of 200,000 active. AID 1478;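 note: plate controls were neutral wells for no effect and buffer without enzyme for full effect; nearly all actives have a fitted effect of over 40% in size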
Target sequence (P25779 123-467 limits assumed): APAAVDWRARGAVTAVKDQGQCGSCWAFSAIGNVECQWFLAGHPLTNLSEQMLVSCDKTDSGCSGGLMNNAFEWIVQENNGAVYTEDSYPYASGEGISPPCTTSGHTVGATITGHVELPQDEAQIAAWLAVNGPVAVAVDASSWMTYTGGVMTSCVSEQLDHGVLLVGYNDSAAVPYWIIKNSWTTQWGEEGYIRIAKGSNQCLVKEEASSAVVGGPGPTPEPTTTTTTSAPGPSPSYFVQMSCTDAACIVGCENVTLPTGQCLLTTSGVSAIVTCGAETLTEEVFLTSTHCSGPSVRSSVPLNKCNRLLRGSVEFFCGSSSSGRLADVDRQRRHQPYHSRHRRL
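Cruzain (1.5 nM) preincubated 15 min at RT with compound in 100 mM sodium acetate pH 5.5, 5 mM DTT, 0.01% Triton X-100. Reaction started with 2 uM Z-FR-AMC; AMC fluorescence (ex 360/em 450 nm) change over 60 s gave rate.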
Cruzain inh noDet – cruzain (T. cruzi) inhibition without detergent; Potency, µM, without a hit: max response, negative = inhibition, actives largely listed as inhibitors; AID 1476; 2.3% of 200,000 active; purified cruzain, Z-FR-AMC fluorescence, no detergent; P25779;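 note: plate controls were enzyme without inhibitor for no effect and buffer without enzyme for full effect; nearly all actives have a fitted effect of over 40% in size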
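Purified cruzain at 1.5 nM, pre-incubated 15 min with compound at room temperature in 100 mM sodium acetate pH 5.5, 5 mM DTT, 0.00005% Triton X-100. Reaction started with 2 uM Z-FR-AMC; AMC fluorescence increase over 60 s gives rate.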
Numbers without * were called inactive; ? = inconclusive. Calls come from the whole dose curve; as a rule, active = well fitted curve in the direction sought with a large enough effect; inconclusive = small, poorly fitted or top-dose-only effect, or another doubt; inactive = no such curve, though single readings can be large; an effect the other way counts as inactive or inconclusive. Potency is the fitted concentration of half-maximal effect.

SMILES	Cruzain inh Det	Cruzain inh noDet
O=C(CSc1nc2c([nH]c3ccccc32)c(=O)n1-c1ccccc1)Nc1ccc2c(c1)OCO2	-2%	?
O=C(Nc1cccc(Cl)c1N1CCCCC1)c1ccc2c(c1)OCCO2	-5%	-12%
CCOC(=O)c1cc(-c2ccccc2)sc1NC(=S)Nc1cc(C)ccn1	7%	13µM*
COc1cccc(N2CCN(CC(=O)NCc3cccs3)CC2)c1	1%	-3%
Cc1nc(C)c(-c2csc(NCc3ccco3)n2)s1	-7%	-8%
COc1ccc(C(=O)Nc2cc(Cl)cc(Cl)c2)c(OC)n1	2%	13µM*
COc1ccc(C(=O)c2cn(Cc3ccccc3F)c3ccc(F)cc3c2=O)cc1	-3%	-4%
CCS(=O)(=O)N1Cc2ccccc2CC1C(=O)Nc1nnc(SCc2c(Cl)cccc2Cl)s1 (configuration not stated)	-1%	7.9µM*
CCc1nnc(NC(=O)Nc2ccc(OC)cc2)s1	2%	9%
S=C(NCc1ccc2c(c1)OCO2)Nc1ccc(-c2nc3ccccc3[nH]2)cc1	-11%	20µM*
COc1ccc(NC(=O)CSc2nc(O)cc(=O)n2C)cc1	-25%	16µM*
O=C(c1ccccc1)c1nn(-c2ccccc2)c(=O)cc1C(F)(F)F	1%	-3%
CC(=O)c1ccc(S(=O)(=O)Nc2cccc(-c3ccc(N4CCCCCC4)nn3)c2)cc1	-4%	-11%
CC1CCN(S(=O)(=O)c2ccc3nc(Nc4ccc(C#N)cc4)ccc3c2)CC1	-6%	32µM*
O=S(=O)(c1ccc2c(c1)nc1n2CCC1)N1CCOCC1	-2%	-8%
O=C(NCc1ccco1)c1nc2ccccc2s1	-6%	-4%
CCN(CC)CCN1CCn2c3c(c4cc(C)ccc42)CCCC31 (configuration not stated)	-8%	-4%
Cc1cccc(C(C)C)c1NC(=O)C1CCCN1S(=O)(=O)c1cccc2nsnc12 (configuration not stated)	0%	-11%
O=C(Cn1cc(S(=O)(=O)c2ccccc2)c(=O)c2cc(Cl)ccc21)Nc1ccc2c(c1)OCO2	-2%	-8%
Cc1cccc(NC(=O)c2c(NC(=O)C(F)(F)F)sc3c2CCCCC3)c1	-25%	-23%
COc1ccc(CNC(=O)CSc2ncc(S(=O)(=O)c3ccc(Br)cc3)c(=O)[nH]2)cc1	-9%	?
OC[C@@H]1[C@@H](c2ccccc2)C(c2cccc(Cl)c2)=NN1c1ccccc1	2%	25µM*
Cn1nccc1C(=O)Nc1ccn(C23CC4CC(CC(C4)C2)C3)n1	-5%	-7%
COc1ccc(/C=C/c2nnc(NC(=O)COc3cccc(C)c3)s2)cc1	2%	13µM*
O=C(O)c1ccc(COc2c(F)c(F)c(F)c(F)c2F)o1	28µM*	16µM*
SMILES	Cruzain inh Det	Cruzain inh noDet
Nc1nc(Nc2ccccc2)nc2c1ncn2[C@@H]1O[C@H](CO)[C@H](O)[C@H]1O	-3%	3%
OCCNc1nc(Nc2ccccc2)nc2ccccc12	?	16µM*
COc1ccccc1NC(=O)c1nc[nH]c1C(=O)Nc1ccccc1OC	5%	10µM*
CSc1ccc(C2C(C#N)=C(N)N(c3ccccc3)C3=C2C(=O)CCC3)cc1 (configuration not stated)	-9%	16µM*
CNS(=O)(=O)c1cn(CC(=O)Nc2cccc(C(F)(F)F)c2)cc1S(=O)(=O)NC	-5%	8%
C=CCNc1ncnc2c1[nH]c1ccc(Cl)cc12	?	13µM*
CC(=O)CCOC1CCCCO1 (configuration not stated)	7%	1%
Cc1ccc(NC(=O)c2cc3c(s2)CCC3)cc1S(=O)(=O)N1CCOCC1	-5%	7%
C=CCn1c(O)c(C2=c3ccccc3=NC2=O)s/c1=N/c1nccs1	-5%	8%
Cc1cc(C(=O)Nc2nnc(C3CCCCC3)s2)cs1	13%	?
CCN1CCN(Cc2c(O)ccc3oc(C)c(C(=O)Nc4cccc(Cl)c4C)c23)CC1	-3%	-28%
COCCN(CCOC)S(=O)(=O)c1ccc(C(=O)Nc2nc(-c3ccccc3)c(C(=O)c3ccccc3)s2)cc1	0%	?
N#C/C(=C\c1ccc(Cl)cc1)c1nc2ccccc2[nH]1	-5%	2%
COc1ccc(-c2nn3c(-c4ccccn4)nnc3s2)cc1OC	-5%	-13%
CCn1c(CNc2ccc(F)cc2)nnc1SCCN1CCCCC1	-1%	-1%
N[C@@H](CP(=O)(O)O)C(=O)O	-3%	6%
Cc1ccccc1-n1c(SCC(N)=O)nc2sc(-c3ccccc3)cc2c1=O	-5%	10%
